Assay results from ChEMBL document CHEMBL1961873, “Compounds: GSK PKIS; Assays: Nanosyn kinase panel” (2012).
Values joined by “and” are separate entries in the source; they are usually repeats but may differ in a detail not shown here. Equal values may be shown once.

Target: Tyrosine-protein kinase JAK1 (Homo sapiens) (UniProt P23458);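 note: each value is a mean inhibition of JAK1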
Conditions: at 1 µM

Chain of Tyrosine-protein kinase JAK1 (Homo sapiens) (P23458 whole entry): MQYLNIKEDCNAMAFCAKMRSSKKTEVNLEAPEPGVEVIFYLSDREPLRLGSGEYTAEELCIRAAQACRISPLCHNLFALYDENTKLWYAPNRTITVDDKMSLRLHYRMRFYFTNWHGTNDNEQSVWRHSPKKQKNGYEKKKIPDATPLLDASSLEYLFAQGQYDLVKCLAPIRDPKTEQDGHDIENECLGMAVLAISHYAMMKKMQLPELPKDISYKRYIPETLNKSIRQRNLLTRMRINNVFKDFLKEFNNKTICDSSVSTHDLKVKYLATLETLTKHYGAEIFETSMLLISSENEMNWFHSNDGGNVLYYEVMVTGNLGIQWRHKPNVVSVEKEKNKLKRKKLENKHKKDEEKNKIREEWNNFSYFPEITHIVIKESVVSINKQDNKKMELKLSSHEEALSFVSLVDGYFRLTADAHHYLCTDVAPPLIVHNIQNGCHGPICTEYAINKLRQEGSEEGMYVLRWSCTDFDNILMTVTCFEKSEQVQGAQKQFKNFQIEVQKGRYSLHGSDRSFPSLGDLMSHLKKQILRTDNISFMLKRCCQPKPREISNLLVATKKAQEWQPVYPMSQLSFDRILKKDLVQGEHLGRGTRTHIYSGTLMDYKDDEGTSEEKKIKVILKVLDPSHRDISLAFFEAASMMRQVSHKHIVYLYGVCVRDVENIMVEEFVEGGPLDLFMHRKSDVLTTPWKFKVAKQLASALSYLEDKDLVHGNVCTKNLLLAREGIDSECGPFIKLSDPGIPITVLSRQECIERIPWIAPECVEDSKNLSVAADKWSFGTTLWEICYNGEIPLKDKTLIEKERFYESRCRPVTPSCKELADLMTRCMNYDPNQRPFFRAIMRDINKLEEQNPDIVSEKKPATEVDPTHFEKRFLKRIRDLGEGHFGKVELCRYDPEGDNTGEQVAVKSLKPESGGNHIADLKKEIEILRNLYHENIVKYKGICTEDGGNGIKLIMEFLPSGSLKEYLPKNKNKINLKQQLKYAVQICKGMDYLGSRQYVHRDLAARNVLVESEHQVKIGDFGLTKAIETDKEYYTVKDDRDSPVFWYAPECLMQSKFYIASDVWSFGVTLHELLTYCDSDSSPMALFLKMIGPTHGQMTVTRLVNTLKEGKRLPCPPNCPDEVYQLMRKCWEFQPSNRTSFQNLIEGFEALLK

SMILES | inhibition
O=C(O[C@H]1CN[C@H](C#Cc2cc3ncnc(Nc4ccc5c(cnn5Cc5ccccc5)c4)c3s2)C1)N1CCOCC1 | 3.26%
COc1ccc(Nc2ncc(-c3ccccc3)o2)cc1OC | 7.81%
COc1cc(N2CCN(C(C)C)CC2)ccc1Nc1nc(Nc2cccc(F)c2C(=O)O)c2cc[nH]c2n1 | 8.87%
COc1ccccc1-c1cc(/C=C2\C(=O)Nc3ncc(Br)cc32)cc(Br)c1O | 0.51%
FC(F)(F)CNc1nccc(-c2cnn3ncccc23)n1 | 2.18%
CN1CCC(n2cnc(-c3ccc(F)cc3)c2-c2ccnc(NCCO)n2)CC1 | 7.32%
CS(=O)(=O)CCNCc1ccc(-c2ccc3ncnc(Nc4ccc(OCc5cccc(C(F)(F)F)c5)cc4)c3c2)o1 | 1.38%
COc1c(C(N)=O)cc(-c2ccc(Cl)cc2)cc1-c1ccc(S(N)(=O)=O)cc1 | 3.15%
Cc1nnc(-c2cccc(-c3ccc(C(=O)NCC4CC4)cc3)c2)o1 | 9.78%
O=C(O[C@H]1CN[C@H](C#Cc2cc3ncnc(Nc4ccc5c(ccn5Cc5cc(F)ccc5F)c4)c3s2)C1)N1CCOCC1 | 1.68%
CS(=O)(=O)Nc1ccc(-c2ccc3c(NC(=O)C4CC4)n[nH]c3c2)cc1 | -1.13%
CN1CCC(C(=O)Nc2n[nH]c3nc(-c4ccc(O)cc4)c(Br)cc23)CC1 | 19.7% and 3.43%
O=C(O[C@H]1CN[C@H](C#Cc2cc3ncnc(Nc4ccc(OCc5cccc(F)c5)c(Cl)c4)c3s2)C1)N1CCOCC1 | 13.7%
CCCNc1cccc(-n2ncc3c(N/N=C/c4ccncc4)ncnc32)c1 | 11.7%
COc1cccc(Nc2nccc(-c3cnn4ncccc34)n2)c1 | 13.2%
N#Cc1ccc2c(-c3ccnc(NC4CC4)n3)c(-c3ccc(F)cc3)nn2c1 | 0.31%

SMILES | inhibition
CNC(=O)c1ncccc1Nc1nc(Nc2cc3c(cc2OC)CCCN3C(=O)CN(C)C)nc2[nH]ccc12 | -0.74%
CC1(C)CC(n2cnc(-c3ccc(F)cc3)c2-c2ccnc(N)n2)CC(C)(C)N1 | 1.68%
COc1ccc2ncn(-c3cc(O[C@H](C)c4ccccc4C(F)(F)F)c(C(N)=O)s3)c2c1 | 5.43%
CC(C)c1ccc(-c2cc(-c3c[nH]nc3-c3ccccn3)ccn2)cc1 | 1.1%
CN1CCN(Cc2ccc(-c3cc4ncnc(Nc5ccc(OCc6cccc(F)c6)c(Cl)c5)c4s3)o2)CC1 | 3.27% and 18.5%
NS(=O)(=O)c1ccc(N/N=C2\C(=O)Nc3cccc(CCc4ccncc4)c32)cc1 | 1.96%
N#Cc1cccc(Nc2ncc(-c3ccccc3)o2)c1 | 10.7%
CNC(=O)c1cncc(/C=C/c2ccccc2C)c1 | 12.7%
Nc1ncnc2occ(-c3ccc(NC(=O)Nc4cc(C(F)(F)F)ccc4F)cc3)c12 | 8.18% and -2.37%
Cc1cc(O)cc(C)c1/C=C/c1cncc(C(=O)OC(C)(C)C)c1 | 7.09%
COc1ccc(-c2nn3ncccc3c2-c2ccnc(Nc3ccc(F)c(F)c3)n2)cc1 | 14.6%
O=C(Nc1n[nH]c2nnc(-c3cccnc3)cc12)C1CC1 | 2.85%
c1ccc(-c2n[nH]cc2-c2ccnc(-c3ccc(OCCn4ccnc4)cc3)c2)nc1 | 6.98%
CS(=O)(=O)Nc1ccc(-c2cc(-c3ccccc3)cc(C(N)=O)c2N)cc1 | 2.62%
OCCCNc1nccc(-c2c(-c3ccc(F)cc3)nn3cc(C(F)(F)F)ccc23)n1 | -4.2%

Target: Tyrosine-protein kinase JAK2 (Homo sapiens) (UniProt O60674);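 note: mean percent inhibition of JAK2 activity, from the GSK PKIS kinase panel screen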
Conditions: at 0.1 µM

Chain of Tyrosine-protein kinase JAK2 (Homo sapiens) (O60674 whole entry): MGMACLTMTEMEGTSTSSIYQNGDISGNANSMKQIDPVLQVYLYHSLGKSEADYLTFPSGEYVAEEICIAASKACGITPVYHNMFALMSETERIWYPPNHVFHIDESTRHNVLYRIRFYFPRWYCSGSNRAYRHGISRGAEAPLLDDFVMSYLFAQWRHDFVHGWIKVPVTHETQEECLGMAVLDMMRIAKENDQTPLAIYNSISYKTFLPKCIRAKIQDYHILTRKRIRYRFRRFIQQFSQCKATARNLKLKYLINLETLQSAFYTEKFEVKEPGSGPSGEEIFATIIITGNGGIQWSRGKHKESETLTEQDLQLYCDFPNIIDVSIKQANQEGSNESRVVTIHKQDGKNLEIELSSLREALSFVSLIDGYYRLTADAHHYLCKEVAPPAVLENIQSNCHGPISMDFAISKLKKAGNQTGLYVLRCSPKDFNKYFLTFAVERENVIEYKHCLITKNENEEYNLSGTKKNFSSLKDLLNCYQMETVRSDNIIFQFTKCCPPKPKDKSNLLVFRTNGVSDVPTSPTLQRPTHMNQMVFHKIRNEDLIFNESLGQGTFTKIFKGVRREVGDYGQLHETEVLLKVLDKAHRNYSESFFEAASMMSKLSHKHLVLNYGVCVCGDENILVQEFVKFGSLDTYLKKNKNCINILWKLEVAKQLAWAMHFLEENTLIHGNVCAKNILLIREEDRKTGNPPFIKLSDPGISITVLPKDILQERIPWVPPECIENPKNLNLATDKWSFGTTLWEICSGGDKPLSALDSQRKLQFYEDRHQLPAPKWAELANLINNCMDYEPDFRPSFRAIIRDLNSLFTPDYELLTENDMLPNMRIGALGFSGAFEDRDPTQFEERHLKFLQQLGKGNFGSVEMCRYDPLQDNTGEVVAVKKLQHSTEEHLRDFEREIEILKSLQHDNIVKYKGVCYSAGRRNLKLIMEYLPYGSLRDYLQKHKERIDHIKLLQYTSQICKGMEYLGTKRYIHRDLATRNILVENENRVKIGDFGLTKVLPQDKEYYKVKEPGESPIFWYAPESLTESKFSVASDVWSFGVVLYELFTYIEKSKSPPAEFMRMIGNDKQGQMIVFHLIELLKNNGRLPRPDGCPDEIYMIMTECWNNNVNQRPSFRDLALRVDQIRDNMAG

SMILES | inhibition
O=C(O[C@H]1CN[C@H](C#Cc2cc3ncnc(Nc4ccc5c(cnn5Cc5ccccc5)c4)c3s2)C1)N1CCOCC1 | -0.37%
COc1ccc(Nc2ncc(-c3ccccc3)o2)cc1OC | 1.09%
COc1cc(N2CCN(C(C)C)CC2)ccc1Nc1nc(Nc2cccc(F)c2C(=O)O)c2cc[nH]c2n1 | 6.66%
COc1ccccc1-c1cc(/C=C2\C(=O)Nc3ncc(Br)cc32)cc(Br)c1O | 1.66%
FC(F)(F)CNc1nccc(-c2cnn3ncccc23)n1 | 1.39%
CN1CCC(n2cnc(-c3ccc(F)cc3)c2-c2ccnc(NCCO)n2)CC1 | 0.46%
CS(=O)(=O)CCNCc1ccc(-c2ccc3ncnc(Nc4ccc(OCc5cccc(C(F)(F)F)c5)cc4)c3c2)o1 | 4.27%
COc1c(C(N)=O)cc(-c2ccc(Cl)cc2)cc1-c1ccc(S(N)(=O)=O)cc1 | 2.98%
Cc1nnc(-c2cccc(-c3ccc(C(=O)NCC4CC4)cc3)c2)o1 | 1.87%
O=C(O[C@H]1CN[C@H](C#Cc2cc3ncnc(Nc4ccc5c(ccn5Cc5cc(F)ccc5F)c4)c3s2)C1)N1CCOCC1 | 1.8%
CS(=O)(=O)Nc1ccc(-c2ccc3c(NC(=O)C4CC4)n[nH]c3c2)cc1 | 1.06%
CN1CCC(C(=O)Nc2n[nH]c3nc(-c4ccc(O)cc4)c(Br)cc23)CC1 | 1.01% and -0.3%
O=C(O[C@H]1CN[C@H](C#Cc2cc3ncnc(Nc4ccc(OCc5cccc(F)c5)c(Cl)c4)c3s2)C1)N1CCOCC1 | 0.79%
CCCNc1cccc(-n2ncc3c(N/N=C/c4ccncc4)ncnc32)c1 | 0.82%
COc1cccc(Nc2nccc(-c3cnn4ncccc34)n2)c1 | 1.95%
N#Cc1ccc2c(-c3ccnc(NC4CC4)n3)c(-c3ccc(F)cc3)nn2c1 | -0.51%

SMILES | inhibition
CNC(=O)c1ncccc1Nc1nc(Nc2cc3c(cc2OC)CCCN3C(=O)CN(C)C)nc2[nH]ccc12 | 1.24%
CC1(C)CC(n2cnc(-c3ccc(F)cc3)c2-c2ccnc(N)n2)CC(C)(C)N1 | 0.57%
COc1ccc2ncn(-c3cc(O[C@H](C)c4ccccc4C(F)(F)F)c(C(N)=O)s3)c2c1 | 1.01%
CC(C)c1ccc(-c2cc(-c3c[nH]nc3-c3ccccn3)ccn2)cc1 | 0.74%
CN1CCN(Cc2ccc(-c3cc4ncnc(Nc5ccc(OCc6cccc(F)c6)c(Cl)c5)c4s3)o2)CC1 | 0.99% and 0.67%
NS(=O)(=O)c1ccc(N/N=C2\C(=O)Nc3cccc(CCc4ccncc4)c32)cc1 | 0.5%
N#Cc1cccc(Nc2ncc(-c3ccccc3)o2)c1 | 0.78%
CNC(=O)c1cncc(/C=C/c2ccccc2C)c1 | 1.48%
Nc1ncnc2occ(-c3ccc(NC(=O)Nc4cc(C(F)(F)F)ccc4F)cc3)c12 | 2.05% and -0.57%
Cc1cc(O)cc(C)c1/C=C/c1cncc(C(=O)OC(C)(C)C)c1 | 1.65%
COc1ccc(-c2nn3ncccc3c2-c2ccnc(Nc3ccc(F)c(F)c3)n2)cc1 | 0.73%
O=C(Nc1n[nH]c2nnc(-c3cccnc3)cc12)C1CC1 | -0.35%
c1ccc(-c2n[nH]cc2-c2ccnc(-c3ccc(OCCn4ccnc4)cc3)c2)nc1 | 0.38%
CS(=O)(=O)Nc1ccc(-c2cc(-c3ccccc3)cc(C(N)=O)c2N)cc1 | 0.9%
OCCCNc1nccc(-c2c(-c3ccc(F)cc3)nn3cc(C(F)(F)F)ccc23)n1 | 1.8%
